Experimental data from the supplement of paper PMC11417369.
In all, about 25,000 sequences were measured (“ln(normalized median fluorescence intensity)”: median about 9.7, highest 2% from about 11 on). The sample as a whole holds a higher share of the highest values than the screen did.

System: PfAP2-HC AP2 domain (GST-tagged)
Assay: gcPBM binding intensity (ln(normalized median fluorescence intensity)); higher = stronger DNA binding
Procedure, shortened: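 Alexa488 anti-GST antibody, scanned at 488 nm, detected GST-tagged P. falciparum DNA-binding domains that had been expressed in E. coli and incubated for 1 h on an Agilent 4 × 180k array. The array carried primer-extended double-stranded 36-bp intergenic genomic probes and negative controls. Binding intensity is the highest Masliner-normalised natural-log median intensity across replicate spots of either orientation of each probe.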

Sequence | gcPBM binding intensity (ln)
AAGGACAACAAACAAACACACACAAAAAAAAAATAA [CACACA_site9263] | 10.2
AACATTATAAGACACACACACACATATATATATATA [CACACA_site8259] | 10.8
AACTCACGAGGACACACACACATATATATATATATA [CACACA_site4711] | 10.2
TAAATTAAAAAAAATACACACACACCGACACATATA [CACACA_site9084] | 10.6
TAGTAAAAGATATACACACACCAAAAAATATAATTA [CACACA_site7142] | 10.5
TTTCCCTTGTTGTAAACATGCACAATATTTAGGTAT [TGCATGCA_site49] | 9.75
ATTTATATGTGGAGCAGTACGCACTCTCACAATTAA [XGTACX_site7252] | 9.44
ATAATTAACAAATACACACACACACGCCCACAAAAA [CACACA_site6389] | 11.6
CACACGCACGGACACACACACAAAAAAAAAAAGAAA [CACACA_site6378] | 10.3
TTTTTTTTTTTGGTTACACACATTTGTATATTCTCA [CACACA_site134] | 9.89
AAATTATTTCCGTGTACACATAAATATATATTTTAT [CACACA_site5121] | 9.89
TTTTGAAGTAATACATGTACTTAAATTACTAAAAAA [XGTACX_site1955] | 9.47
ATATTCATTAACCACACACACAAAAAAAATAAAATT [CACACA_site3801] | 10.2
TTTTATAAAAACAAAAACAAAGGCACTTTCTAAAGA [XGTACX_negctrl_site130] | 9.58
TATATATAATACAGTATGCACTATTTTTATTAAAAA | 9.41
GCACATAAATATATGACACACACACCGATTATATAT [CACACA_site9003] | 10.8
TATTATTTATATGATACACACGTACATATACACATA [CACACA_site9275] | 9.86
TAACCTAAAATAACTACACACACATAAAAAAAAAAA [CACACA_site8807] | 11.2
AAAAAAAAAAAACACACACACACAAATATATAAAAA [CACACA_site1171] | 10.6
TACATACACGGACACACACACATATATATATATATA [CACACA_site5883] | 10.7
TATTTATATTTATATACACACATACATATTTATATT [CACACA_site6535] | 9.93
AGAGCATAATAAAACACACACATACATACCTATATA [CACACA_site6566] | 10.9
TTTTAAATTTAATTTACACACTTTTCATAGCATTGA [CACACA_site3794] | 9.61
CAAGCACAGAAACACACACACACACCGACACAGACA [CACACA_site4359] | 10.9

Sequence | gcPBM binding intensity (ln)
ATAGTATACAGACACACACACACACCCATATATATA [CACACA_site1736] | 11.7
TTATAGAGCTTATTCACACATACATATGTATTTATA [CACACA_site5775] | 9.87
TAAATCCGTTTGATGGGTACATACATACATACATAT [XGTACX_site8889] | 9.73
TAAACACCCATATAAACACACATATAAACACCCATA [CACACA_site5382] | 10.3
CTTATCAAAAAAAAAGCATGCCACAGGCAAAAGGTA [TGCATGCA_site574] | 9.71
AAGGAAAAACCATTCGCACACACACCGAATATATAA [CACACA_site8403] | 10.2
TTTAAAAAAAAAAAAAAAAATTAAATGAATTATTAA [CACACA_negctrl_site1121] | 8.95
TATTATATCTTATATGTATATTCCCACAAATTATAT [GTGCAC_negctrl_site362] | 9.59
ATAAAATGAAATATATGTACGCATCACTTGTTGAAC [XGTACX_site4530] | 9.72
CAATTTTACTCATAAACACACATATAGATGTTATTA [CACACA_site7474] | 9.6
ATATATATTTAAACTACACACGCATATCTTAGAAAT [CACACA_site8348] | 10.1
CACGCGCACCAACACACACACACACCCATATATATA [CACACA_site2204] | 11.1
TTTTTTTGCATTTCATGTACATATATTGAGCTTAAA [XGTACX_site8485] | 9.6
AAAAAAACACACACATATATATATATATATATATAT [GTGCAC_negctrl_site498] | 10.3
AGAACAATTCTGTGGTGTACCAAAAAAAATTTAATT [XGTACX_site8082] | 9.8
AAATAATATAAACATACACACACACCGATATATATA [CACACA_site8945] | 10.7
CACAAACAAAAACACACACACACACCCACAAAAATG [CACACA_site2429] | 11
ATTTATTTATATTTAGTGCAATACTATTTTTAAATA [GTGCAC_site9886] | 9.48
ATGCATATATTTATGTGTACATATATTTGTAGGGGG [XGTACX_site6063] | 11.2
AAACGTACATAATACACACACATGTATACATATAAA [CACACA_site2048] | 10.2
AATGTACACCCACCCACACACAAACAAATATATATA [CACACA_site5521] | 10.3
ATAAATAAATAAATAAATAAATAAATAAATATATAT [CACACA_negctrl_site1728] | 9.74
CATATAAATAAATACACACACACACGCCTTATAATT [CACACA_site7830] | 11.6
CATATAAATAAACACACACACACATATATATATATA [CACACA_site5309] | 10.5
